# MITF primary: MITF inhibitors, primary screen, biochemical, AlphaScreen, human | AID 1259374, 2018 | 650,000 tested, 0.91% active | inhibition, % at 2.6 µM | AlphaScreen MITF homodimerization, bead proximity signal; in the data active = inhibition above about 50%;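 note: 0% = vehicle wells with protein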
# TEAD-YAP block: TEAD-YAP interaction inhibition, primary screen, TEAD-YAP interaction inhibitor project, luminescence, HEK-TIYL cells; inhibition, % at 9.12 µM; 640,000 tested, 1.4% active; TEAD-Gal4/YAP UAS-luciferase luminescence; in the data active = inhibition above about 32%;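 note: 0% = median of test compound wells and 100% = reference inhibitor wells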
# FBW7 activator: FBW7 E3 ligase activators, primary screen, biochemical, AlphaScreen, human. 650,000 tested, 0.13% active. AlphaScreen FBW7–phospho-cyclin E peptide binding, activator screen. normalized activity (activation), % at 26.1 µM. F-box/WD repeat-containing protein 7 (Homo sapiens), Q969H0; in the data active = normalized activity above about 1.9%;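 note: purified mutant Fbw7 with reduced substrate affinity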
# Target sequence (Q969H0 whole entry, looked up): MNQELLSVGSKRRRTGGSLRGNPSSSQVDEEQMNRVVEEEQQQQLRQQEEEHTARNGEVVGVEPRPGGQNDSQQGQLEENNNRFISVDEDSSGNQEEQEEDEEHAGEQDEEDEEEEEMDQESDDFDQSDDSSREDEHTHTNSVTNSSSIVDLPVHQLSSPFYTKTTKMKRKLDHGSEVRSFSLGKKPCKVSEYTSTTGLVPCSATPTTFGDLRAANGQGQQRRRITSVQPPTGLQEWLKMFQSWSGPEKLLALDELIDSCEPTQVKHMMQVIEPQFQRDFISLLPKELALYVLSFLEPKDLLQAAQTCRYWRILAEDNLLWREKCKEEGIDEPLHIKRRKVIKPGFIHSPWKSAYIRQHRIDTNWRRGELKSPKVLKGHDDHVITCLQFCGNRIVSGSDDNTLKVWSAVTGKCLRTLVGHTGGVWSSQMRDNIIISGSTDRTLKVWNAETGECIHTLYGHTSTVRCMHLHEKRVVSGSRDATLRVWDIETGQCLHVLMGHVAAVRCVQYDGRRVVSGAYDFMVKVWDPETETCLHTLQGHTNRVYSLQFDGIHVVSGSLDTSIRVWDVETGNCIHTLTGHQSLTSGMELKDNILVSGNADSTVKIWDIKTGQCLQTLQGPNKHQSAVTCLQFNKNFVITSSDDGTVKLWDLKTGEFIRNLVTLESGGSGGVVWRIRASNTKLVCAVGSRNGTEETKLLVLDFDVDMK
# GPR151 activ: activators of human GPR151, primary screen, cell-based, PathHunter beta-arrestin, luminescence. PathHunter beta-arrestin GPR151 cells. activation, % at 11.2 µM. 650,000 tested, 1% active. AID 1508602, 2020; in the data active = activation above about 4.9%;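 note: 0% = median of compound wells and 100% = cells with positive control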
# MITF inh conf: MITF inhibitors, retest of hits, confirmation, biochemical, AlphaScreen, triplicate | AlphaScreen MITF homodimerization, biotin/His-MITF beads | 4,700 tested, 16% active | inhibition, % at 2.6 µM | AID 1259372, 2018 | shares compounds with MITF primary;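 active = inhibition above a cutoff derived from the DMSO control wells, cut at about 28% in these data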;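 note: 0% = MITF dimer wells with DMSO only; inhibitors lower the bead chemiluminescence by keeping MITF from dimerizing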
# AS interf DR: AlphaScreen optical interference compounds, dose response, counter-screen, biochemical, HTS. shares compounds with MITF primary. AlphaScreen optical interference counterscreen, cell-free. 480 tested, 6% active. IC50, µM. AID 1259373, 2018; call rule not given here
# AlphaScreen intf2: AlphaScreen optical interference compounds, counter-screen for MITF inhibitor project, biochemical, triplicate | shares compounds with MITF primary | inhibition, % at 2.6 µM | 4,700 tested, 7.6% active | LysRS AlphaScreen counterscreen, signal interference;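 active = inhibition above a cutoff derived from the DMSO control wells, cut at about 30% in these data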
# * = called active by the depositor; / = no result shown. Most compounds without a hit are left out; they make up all but 3.5% or so of the library.
SMILES,MITF primary,TEAD-YAP block,FBW7 activator,GPR151 activ,MITF inh conf,AlphaScreen intf2,others
O=C(c1cccnc1)N1CCN(Cc2cccc3ccccc23)CC1,51*,-4,-1,0,-12,-8,
c1ccc(Oc2cccc(CN3CCN(Cc4ccncc4)CC3)c2)cc1,69*,5,0,0,0,-5,
Cc1cccc2nc(CSc3cccc4cccnc34)cn12,4,-41,0,2,/,/,
Cc1ccnc(NC(=O)c2c(C(=O)O)cccc2[N+](=O)[O-])c1,10,5,0,0,/,/,
CN=C1SC(CC(=O)Nc2cccc(C(=O)O)c2)C(=O)N1C (stereo not given),53*,10,0,3,36*,9,AS interf DR=>6.5
Cc1nc2cc(C(=O)OCC(=O)Nc3ccc(C#N)cc3)ccc2n1-c1ccccc1,4,-1,0,-1,/,/,
Cc1cccc(NC2(C(F)(F)F)N=C3SCCN3C2=O)n1 (stereo not given),80*,-7,0,-1,8,10,
O=C(/C=C/c1ccc(-c2ccc(F)cc2)o1)c1ccco1,58*,-64,0,0,77*,40*,
FC(F)(F)Oc1ccc(-c2cnc3c(N4CCOCC4)nccn23)cc1,-4,2,0,0,/,/,
CCN(CC)c1ccc(/C=C2/SC(N3CCCCC3)=NC2=O)cc1,11,-58,0,0,/,/,
Cc1cccc(N(C)S(=O)(=O)c2c(C)[nH]c(=O)[nH]c2=O)c1,-4,0,0,2,/,/,
CCn1nnnc1SCC(=O)Nc1cccc(NC(C)=O)c1,-13,-8,0,0,/,/,
COc1cccc(C2=CC(c3ccc(OC)c(OC)c3OC)n3ncnc3N2)c1 (stereo not given),-9,-12,0,1,/,/,
O=C(C1CCCN1S(=O)(=O)c1cccc2cccnc12)N1CCc2ccccc21 (stereo not given),73*,8,0,1,-18,-4,
COc1cc(-c2cnc3c(Nc4ccc(Cl)cc4)nccn23)cc(OC)c1OC,-9,4,0,0,/,/,
COc1cc(OC)c(OC)cc1/C=C1\C(=O)N(c2ccccc2)N=C1C,9,1,0,0,/,/,
Cc1cc(Cl)c(OCCN2CCN(C)CC2)c(Br)c1,55*,-6,0,2,1,6,
O=C(CC1Nc2ccccc2NC1=O)Nc1cccc(Cl)c1 (stereo not given),65*,4,0,1,2,-11,
COc1cc(/C=N/NC(=O)CN2c3cccc4cccc(c34)S2(=O)=O)cc(Cl)c1O,-1,12,0,2,/,/,
CCOC(=O)c1cn(-c2cccc([N+](=O)[O-])c2)c2cc(Cl)c([N+](=O)[O-])cc2c1=O,1,2,0,0,/,/,
COc1ccc(-c2nc3ccccc3c(=O)n2NCc2cccc(F)c2)cc1OC,1,2,0,0,/,/,
COc1ccc(CN2CCN(C3CCCCC3)CC2)c(OC)c1OC,76*,8,0,1,-4,2,
COc1cc(OC)cc(-n2nc(C(=O)N3CCCCCC3)c3ccccc3c2=O)c1,0,-3,0,1,/,/,
CCC(C)NS(=O)(=O)c1ccc(NC(=O)CN2CCOCC2)cc1 (stereo not given),54*,-8,0,0,3,17,
CC1CCN(Cc2nnnn2CCCC(=O)NCCc2cccc(Cl)c2)CC1,65*,5,0,1,0,13,
SMILES,MITF primary,TEAD-YAP block,FBW7 activator,GPR151 activ,MITF inh conf,AlphaScreen intf2,others
Cc1ccccc1OCCNCC(C)O (stereo not given),53*,1,0,0,4,9,
O=C1CCCCN1c1cccc(NS(=O)(=O)c2ccccc2)c1,4,0,0,-1,/,/,
Cc1ccc(NC(=O)COC(=O)c2cc[n+]([O-])cc2)cc1C,77*,-18,0,3,-5,-7,
CCc1ccccc1OCCOCCNCCO,25,14,0,3,/,/,
NC(=O)NC(=O)COC(=O)c1c2c(nc3ccccc13)/C(=C\c1ccco1)CCC2,61*,-4,0,-1,79*,-7,AS interf DR=>7
CCOCCOC(=O)C1=C(C)N(C)C(=O)NC1c1ccccc1I (stereo not given),8,7,0,0,/,/,
NC(=O)NC(=O)CC1S/C(=N/N=C2\CSC(=O)N2)NC1=O (stereo not given),96*,10,0,-1,72*,100*,
COc1ccc(CN2CCN(Cc3ccccc3Cl)CC2)c(OC)c1OC,54*,4,0,0,14,18,
CC/C(CN1C(=O)c2ccccc2C1=O)=N\O,0,4,0,-1,/,/,
Fc1ccccc1CN1CCN(Cc2c[nH]c3ccccc23)CC1,65*,15,0,2,-2,-1,
C[C@@H](O)[C@@H]1NC(=O)[C@H]2CN(C(=O)NCc3ccccc3)CCN2C1=O,75*,-3,0,-1,72*,-15,AS interf DR=>6.5
O=C(Cc1noc2ccccc12)N1CCN(c2ccc(-c3ccccn3)nn2)CC1,126*,21,-2,-3,112*,101*,
COc1cccc(NC(=O)Cn2c(=O)oc3cc(S(=O)(=O)NC4CCCC4)ccc32)c1,6,17,0,0,/,/,
CCN1CCN(CCCOc2ccccc2OCc2ccccc2)CC1,69*,-9,0,-2,15,6,
COc1cc(OC)c(OC)cc1CN1CCN(Cc2ccccc2C(F)(F)F)CC1,76*,-8,0,-1,4,8,
N#Cc1ccccc1NC(=O)CN1CCN(Cc2ccccc2)CC1,60*,-6,0,-1,4,0,
COc1cccc(-c2ncc3ccccn23)c1,68*,-58,-1,-1,14,32*,
O=C(Nc1ccc(N2CCOCC2)cc1)c1ccc2nc(Nc3ccccn3)sc2c1,70*,-14,0,3,79*,-18,AS interf DR=>6.8
CN(C)CCN(C)Cc1ccc([N+](=O)[O-])cc1,83*,6,1,-1,16,21,
Cc1cc(C)c2c(N)c(-c3nc4ccccc4[nH]3)sc2n1,-4,-42,0,-4,/,/,
COc1cc(CN2CCN(Cc3ccc4c(c3)OCO4)CC2)c([N+](=O)[O-])cc1OC,69*,2,0,2,17,19,
O=C(CN1C2=NCCN2c2ccccc21)c1ccc(Cl)cc1Cl,6,0,0,2,/,/,
Cc1cccc(CN2CCC(C(=O)NC(C)C)CC2)c1,77*,1,0,-1,-9,-7,
O=S(=O)(O)c1cc(O)c2cc(Nc3ccccc3)ccc2c1,44,12,0,1,/,/,
CC(NC(=O)C1CCNCC1)c1ccccc1 (stereo not given),51*,11,0,0,1,12,

# High-throughput results as filed in PubChem.
